What all share (type): functional
Assay [1] concerns the target Solute carrier family 2, facilitated glucose transporter member 1 (Homo sapiens) (UniProt P11166). Briefly: ST_JUDE_LEISH: Cytotoxicity at 2uM final concentration against transgenic Leishmania Mexicana promastigotes LmGLUT1 that are glucose transport deficient and complemented with the human glucose transporter GLUT1. Activity is measured by DNA content using SYBR green in vitro.

For assay [2], the target named is Hexose transporter 1 (Plasmodium falciparum) (UniProt O97467). Briefly: ST_JUDE_LEISH: Cytotoxicity at 2uM final concentration against transgenic Leishmania Mexicana promastigotes LmPfHT that are glucose transport deficient and complemented with the Plasmodium falciparum hexose transporter. Activity is measured by DNA content using SYBR green in vitro.
Assay [3] deals with Glucose transporter (Leishmania mexicana) (UniProt O61059). Briefly: ST_JUDE_LEISH: Cytotoxicity at 2uM final concentration against transgenic Leishmania Mexicana promastigotes LmGT2 that are glucose transport deficient and complemented with the L. Mexicana glucose transporter 2. Activity is measured by DNA content using SYBR green in vitro.

Usually inhibition stands for the change of the read-out against control, counted positive when it falls.

Solute carrier family 2, facilitated glucose transporter member 1 (Homo sapiens), sequence (P11166 whole entry): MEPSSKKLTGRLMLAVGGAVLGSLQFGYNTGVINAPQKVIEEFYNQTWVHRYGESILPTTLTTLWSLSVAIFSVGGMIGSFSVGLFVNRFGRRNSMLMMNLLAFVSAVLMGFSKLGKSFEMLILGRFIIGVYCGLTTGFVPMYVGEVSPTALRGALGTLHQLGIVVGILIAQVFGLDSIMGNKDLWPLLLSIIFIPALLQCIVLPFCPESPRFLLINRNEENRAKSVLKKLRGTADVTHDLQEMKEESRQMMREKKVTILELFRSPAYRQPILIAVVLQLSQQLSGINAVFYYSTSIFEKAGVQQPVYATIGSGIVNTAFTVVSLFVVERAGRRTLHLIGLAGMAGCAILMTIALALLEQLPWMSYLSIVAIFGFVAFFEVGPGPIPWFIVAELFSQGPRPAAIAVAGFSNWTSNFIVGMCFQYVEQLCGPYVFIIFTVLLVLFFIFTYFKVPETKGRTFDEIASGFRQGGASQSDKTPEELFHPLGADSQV

With `Cc1c(C(=O)C2CC2CN2CCC(N3CCCC3)CC2)sc2ccccc12` (stereo unspecified), the inhibition in assay [1] is 7.33%; in assay [2], 11.8%; in assay [3], 5.26%.
The like results for `Cc1cc(N[C@@H](Cc2ccccc2)C(=O)NCc2cccc(F)c2)nc(NCCOc2ccccc2)n1` were, in that order, 4.2%, -1.41% and -0.15%.
As to `Cc1cc(N(C)C2CCN(CC3CCCCC3)C2)nc(Nc2ccc(Cl)cc2)n1` (stereo unspecified), the inhibition amounted to 7.35% in assay [1], 5.97% in assay [2] and 4.28% in assay [3].
For the compound `CC(C)(C)C(=O)Nc1ccccc1Oc1ccc(Cl)cc1`, the values for the inhibition in assay [1], in assay [2] and in assay [3] were 5.77%, 4.21% and 5.27%, respectively.
The corresponding values for `CCCN(CCC)C(=S)N/N=C1/C(=O)Nc2ccccc21` are 0.67%, -0.6% and -4.34%.
The corresponding values for `COc1ccc(N2CCN(CCc3ccc(NC(=O)c4ccc([N+](=O)[O-])cc4)cc3)CC2)c(OC)c1` are 9.1%, 6.72% and 6.07%.
The like results for `COc1ccc(-n2cc(CNCCCn3ccnc3)c(-c3cccc(F)c3)n2)cc1` were, in that order, 1.74%, 2.48% and -5.03%.
With `Cc1cccc2nc(-c3ccc(-c4ccc(CN5CCCC5CN)cc4)cc3)[nH]c12` (stereo unspecified), the inhibition in assay [1] came to 6.95%; in assay [2], 6.96%; in assay [3], 4.26%.
The corresponding values for `CC(CN(C)C)C(=O)Nc1cccc(-c2cccc(-c3nc4cc(F)ccc4[nH]3)c2)c1` (stereo unspecified) are -2.1%, -1.06% and -3.91%.
The like results for `FC(F)(F)c1ccc2nccc(NCc3ccccc3)c2c1` were, in that order, 6.8%, 5.96% and 1.41%.
Turning to `Clc1cccc(C23N/C(=N\c4nc5ccccc5[nH]4)NC2(c2ccccc2)N/C(=N\c2nc4ccccc4[nH]2)N3)c1` (stereo unspecified), the results for the inhibition in assay [1], in assay [2] and in assay [3] were 5.03%, 4.69% and 4.94%, respectively.
Take `c1ccc(Oc2ccc(Nc3ccnc(Nc4cccc(CNCCCN5CCOCC5)c4)n3)cc2)cc1`: the inhibition in assay [1] is -3.58%; in assay [2], -2.31%; in assay [3], -1.79%.
As for `COc1ccc2nccc([C@@H](O)CN3CCC(NCCOc4ccccc4C#N)CC3)c2c1`, the figures for the inhibition in assay [1], in assay [2] and in assay [3] were 4.87%, 2.43% and 6.46%, respectively.
The corresponding values for `NC(CC1CC(=O)N1CC(=O)O)C(=O)O` (stereo unspecified) are 8.57%, 7.82% and 8.53%.
Regarding `CCN(CC)c1ccc(-c2nc3cc(Cl)cnc3[nH]2)cc1`, the figures for the inhibition in assay [1], in assay [2] and in assay [3] were 5.04%, 5.32% and 3.88%, respectively.
In the case of `C[C@H]1CN(Cc2cccc(-c3cc(CNC(=O)c4cccc(CN5CCN(CCOc6ccccc6)CC5)c4)ccc3F)c2)CCN1`, the figures for the inhibition in assay [1], in assay [2] and in assay [3] were 0.77%, 0.96% and 2.94%, respectively.
The like results for `CC(=O)Nc1ncc(C(=O)Nc2cccc(-c3cccc(-c4nc5cc(C(F)(F)F)ccc5[nH]4)c3)c2)s1` were, in that order, -1.12%, 0.35% and 0.3%.
The corresponding values for `O=C1COc2cc(Cl)c(CNC3CCN(CCc4ccnc5c(F)cc(F)cc45)CC3)nc2N1` are 2.1%, 2.94% and 1.57%.
The corresponding values for `CO/C(=C\C=C\c1cc2cc(Cl)c(Cl)cc2[nH]1)C(=O)NCCCN1CCN(c2ccncc2)CC1` are 4.85%, 3.18% and 3.48%.
As to `CC(Cc1ccc(C(=O)Nc2ccc(CC(C)NCCc3cccc(Cl)c3)cc2)cc1)NCCc1ccc(C(F)(F)F)cc1` (stereo unspecified), the inhibition in assay [1] turned out to be 56.4%; in assay [2], 37.1%; in assay [3] it was 48.1%.
The like results for `COc1cc(NC(=O)/C=C/c2cccc3cc[nH]c23)ccc1OCCN(C(C)C)C(C)C` were, in that order, 2.46%, 1.55% and -2.66%.
The corresponding values for `COc1c(C=NNc2nc(=Nc3ccccc3)[nH]c(=Nc3ccccc3)[nH]2)ccc(Br)c1O` are 11.3%, 11.7% and 9.27%.
The like results for `CC(C)(C)c1ccc(CNC(=O)/C=C/c2ccc(CNC3CCNCC3)cc2)cc1` were, in that order, -1.23%, -1.07% and -1.84%.
As for `CCNc1cc(C(=O)N[C@@H](Cc2ccc(F)c(F)c2)[C@H](O)CNCc2cccc(OC)c2)cc(N2CCCCS2(=O)=O)c1`, the results for the inhibition in assay [1], in assay [2] and in assay [3] were -0.26%, 0.17% and -0.12%, respectively.
Regarding `CC(C)(C)c1ccc(S(=O)(=O)Nc2ccccc2Cn2nc(N3CCNCC3)ccc2=O)cc1`, the inhibition in assay [1] was 8.03%; in assay [2] it was 7.83%; in assay [3] it was 8.79%.
The corresponding values for `OC(CNCc1ccccc1)c1cc(OCc2ccccc2)cc(OCc2ccccc2)c1` (stereo unspecified) are -0.14%, -1.19% and -0.63%.
As to `CN(C)Cc1ccc(CNC2CCN(Cc3ccccc3Cl)CC2)cc1`, the inhibition in assay [1] came to 18.4%; in assay [2] it was 13.8%; in assay [3], 13.4%.
The like results for `O=C(Nc1cccc(-c2cccc(-c3nc4cc(C(F)(F)F)ccc4[nH]3)c2)c1)c1ccc(=O)[nH]n1` were, in that order, 10.7%, 9.47% and 9.62%.
The like results for `CCCNCc1ccc(-c2ccc(CN(CCOC)C(=O)c3ccc([N+](=O)[O-])c(C)c3)cc2)nc1` were, in that order, 3.77%, 1.8% and 1.19%.
The corresponding values for `COc1cc(Nc2nc(N)n(C(=O)c3ccc4c(c3)OCO4)n2)cc(OC)c1OC` are 15.3%, 9.11% and 0.33%.
As for `C[C@@H]([C@@H](CCCCc1ccccc1)C(=O)N[C@H](C(=O)Nc1cccnc1)C(C)(C)C)N(O)C=O`, the inhibition in assay [1] is 0.14%; in assay [2] it was -1.56%; in assay [3] it was 2.12%.
The corresponding values for `FC(F)c1nc2ccccc2n1-c1nc(N2CCOCC2)nc(N2CCOCC2)n1` are 2.11%, 2.9% and 3.12%.
Consider `O=C(NC1CCN(Cc2ccccc2)CC1)c1cc(-c2cccnc2)nc2ccc(Cl)cc12`, for which the inhibition in assay [1] came out at 8.75%; in assay [2], 6.45%; in assay [3] it was 8.35%.
The like results for `Cc1cccc(C)c1/N=C1\NC(=S)N(c2cccc(Cl)c2)C12CCC(C(C)(C)C)CC2` (stereo unspecified) were, in that order, -2.68%, -1.2% and 0.24%.
As to `CC(=O)Nc1ccc(OCCN(Cc2ccccc2OC(F)(F)F)c2ccc(C(F)(F)F)c(C#N)c2)c(Cl)c1`, the inhibition in assay [1] is 2.43%; in assay [2], 2.88%; in assay [3], 4.14%.
For the compound `COc1ccc(NC(=O)Nc2ccc(-c3ccncc3)c(Cl)c2)cc1N1CCN(C)CC1`, the inhibition in assay [1] is -1.37%; in assay [2], -0.91%; in assay [3], -2.2%.
The corresponding values for `CC(C)(C)c1ccc(CN2CCC(NC(=O)c3cc(-c4cccc(C(F)(F)F)c4)cs3)C2)cc1` (stereo unspecified) are 0.92%, 0.62% and 1.98%.
The corresponding values for `COc1ccccc1C1CCN(C2CCC(NC(=O)c3ccc4[nH]c(-c5ccc(C)cc5)nc4c3)CC2)CC1` (stereo unspecified) are 1.55%, 3.38% and 2.37%.
As for `COc1cc2nc(NCC3CCCO3)n3nc(-c4ccccc4)nc3c2cc1OC` (stereo unspecified), the figures for the inhibition in assay [1], in assay [2] and in assay [3] were 8.44%, 6.19% and 2.53%, respectively.
The corresponding values for `COc1ccc2nccc([C@@H](O)CN3CCC(NCCOc4ccc(F)cc4Cl)CC3)c2c1` are 9.75%, 11.6% and 4.96%.
The corresponding values for `O=C(/C=C/c1ccc(Cl)cc1)NCCCCCN1CCC(C(=O)Nc2cccc(Cl)c2)CC1` are 2.16%, 2.2% and 0.58%.
The corresponding values for `COc1cccc2cc(C(=O)N[C@@H](CC(C)C)C(=O)N[C@H](/C=N/N3C(=O)CN(Cc4ccccc4)C3=O)CCc3ccccc3)oc12` are 7.07%, 8.34% and 6.11%.
Take `CCOC(=O)CCc1cc(F)c(F)c(OC[C@H](O)CNC(C)(C)C(O)c2ccc3ccccc3c2)c1` (stereo partly specified): the results for the inhibition in assay [1], in assay [2] and in assay [3] were 0.06%, 0.61% and 0.21%, respectively.
For the compound `COc1cc(C=C(C2=NC(=O)CS2)c2nc3cccnc3n2C)ccc1O`, the inhibition in assay [1] was 5.2%; in assay [2], 5.56%; in assay [3], 4.82%.
The corresponding values for `O=C(Nc1ccc(CCNCCCc2ccccc2)cc1)Nc1ccc(Cl)c(Cl)c1` are -0.55%, -0.63% and -1.86%.
The like results for `Cc1cnc(NCCc2ccc(F)cc2)nc1N[C@@H](CC(C)C)C(=O)Nc1ccccc1` were, in that order, 5.17%, 4.05% and 4.26%.
The like results for `N=C(Cc1ccc(Cl)cc1)NCCN1CCCCCC1` were, in that order, 5.13%, 7.11% and 6.19%.
With `CN1CCN(CC(=O)Nc2ccc(-c3ccc(-c4nc5cc(C(F)(F)F)ccc5[nH]4)cc3)cc2)CC1`, the results for the inhibition in assay [1], in assay [2] and in assay [3] were 2.58%, 0.64% and 1.55%, respectively.
The like results for `COc1ccc(Nc2nccc(NCC(O)c3cccc(C(F)(F)F)c3)n2)cc1` (stereo unspecified) were, in that order, 1.24%, 2.47% and -1.44%.
The like results for `COc1ccc(CNCc2cccc(-c3ccc(-c4nc5ccccc5[nH]4)s3)c2)cc1` were, in that order, 5.19%, 3.24% and 2.44%.
The like results for `N#CC(c1ccc(Br)cc1)c1ccc2c(C(F)(F)F)cc(C(F)(F)F)nc2n1` (stereo unspecified) were, in that order, 4.94%, 4.44% and 0.48%.
For `CN1CCN(CCCNCc2cccc(Nc3nccc(Nc4ccc(Oc5ccccc5)cc4)n3)c2)CC1`, the inhibition in assay [1] was 1.12%; in assay [2], 2.79%; in assay [3] it was 0.79%.

These data come from ChEMBL document CHEMBL3433997, “St. Jude Leishmania screening dataset” (2016).
